Source: PubChem BioAssay (National Center for Advancing Translational Sciences (NCATS))
The entries come from a sample that favours hits as a whole.
Giardia FBPA inh: blocks Giardia fructose-bisphosphate aldolase activity; Potency, µM (titrated, usually from 59.6 µM), inactives show top-dose activity, negative = inhibition, hits mostly inhibitors; purified Giardia FBPA; 0.71% of 290,000 active; note: potency is the fitted concentration of half-maximal effect; % is set by controls: 0 for no effect and ±100 for the full control effect; nearly all actives have a fitted effect of over 55% in size
Target sequence (A8B2U2 whole entry, looked up): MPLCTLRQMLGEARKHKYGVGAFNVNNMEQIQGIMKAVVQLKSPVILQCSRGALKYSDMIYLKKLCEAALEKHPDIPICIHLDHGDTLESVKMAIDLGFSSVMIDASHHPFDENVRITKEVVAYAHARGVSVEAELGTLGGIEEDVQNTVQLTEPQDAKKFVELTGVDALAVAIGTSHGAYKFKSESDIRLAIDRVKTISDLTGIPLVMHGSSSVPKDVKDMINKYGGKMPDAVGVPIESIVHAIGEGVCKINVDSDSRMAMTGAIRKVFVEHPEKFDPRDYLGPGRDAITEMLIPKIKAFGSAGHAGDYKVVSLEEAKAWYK
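40 nM FBPA preincubated 10 min at RT with compound (up to 57.5 uM final), then substrate plus GAPDH/TPI/NAD/arsenate coupling and diaphorase/resazurin added. Fluorescence read after 20 min at RT, 525/598 nm.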
Shiga toxin inh: Shiga toxin inhibition | 9.2% of 290,000 active | Vero cells, Shiga toxin protein synthesis inhibition reporter | AID 2315 | inhibition, % at 38.7 µM; in the data active = inhibition mostly above about 28%, no sharp cut-off; inactive = mostly below about 43%; note: 0% is about no effect
CHX counter: affects cycloheximide protein synthesis inhibition readout, counter-screen; cell reporter, cycloheximide protein synthesis inhibition counterscreen; max response, %; 12% of 300,000 active; AID 2314; in the data active = max response mostly above about 13%, no sharp cut-off; inactive = mostly below about 14%; note: read at 38.3 µM for the half of the compounds with a filed dose; 0% is about no effect
TbPYK inhibitor: blocks Trypanosoma brucei pyruvate kinase; TbPYK enzyme, Kinase-Glo Plus ATP luminescence, 45 min; Potency, µM (top dose mostly 76.8 µM), without a hit: at the top dose activity, negative = inhibition, actives largely listed as inhibitors; 0.12% of 410,000 active; note: potency is the fitted concentration of half-maximal effect; % is set by controls: 0 for no effect and ±100 for the full control effect; nearly all actives have a fitted effect of over 50% in size
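T. brucei PYK with substrate was exposed to pin-transferred compounds across a concentration series, then started with 130 uM ADP (final). After 45 min at room temperature, Kinase-Glo Plus luminescence was read, normalized and curve-fitted.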
RE007 growth inh: less growth of the S. pombe RE007 Vpr strain; AID 651644; S. pombe RE007 Vpr strain, BacTiter-Glo ATP luminescence, 24 h; Potency, µM (top dose mostly 92.2 µM), for inactives: at the highest dose activity change, negative = less growth, usual class: inhibitors; 0.21% of 360,000 active; active = well fitted falling curve with a large enough effect; inconclusive = small, poorly fitted or top-dose-only effect; inactive = no such curve, though single readings can be large or run the other way; note: potency is the fitted concentration of half-maximal effect; % is set by controls: 0 for no effect and ±100 for the full control effect; nearly all actives have a fitted effect of over 50% in size
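Fission yeast RE007 carrying one integrated HIV-1 vpr copy, seeded at OD 0.01 in PMG+AL medium with 23 nL pinned compound. Grown 24 h at 30 degrees; viability read by BacTiter-Glo luminescence after 5 min.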
LmPK inhibitor: blocks Leishmania mexicana pyruvate kinase activity. purified LmPK, Kinase-Glo ATP luminescence, 1 h. Potency, µM (highest dose often 57.5 µM), for the others: at the top dose activity change, negative = inhibition, hits mostly inhibitors. 0.37% of 290,000 active. AID 1721; note: potency is the fitted concentration of half-maximal effect; % is set by controls: 0 for no effect and ±100 for the full control effect
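Kinase-Glo luminescence read after 1 h RT reaction of 0.1 nM LmPK with 0.5 mM PEP and 0.1 mM ADP. Activity scaled between uninhibited and enzyme-free controls.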
* marks the source's active call; other numbers are inactive results. Unless noted, calls come from the whole dose curve; as a rule, active = well fitted curve in the direction sought with a large enough effect; inconclusive = small, poorly fitted or top-dose-only effect, or another doubt; inactive = no such curve, though single readings can be large; an effect the other way counts as inactive or inconclusive.

`O=C(NCc1ccc(Cl)cc1)c1ccc(OCC2CCCO2)cc1` (configuration not stated) gave Giardia FBPA inh -1.7%, Shiga toxin inh 13.5, CHX counter -3.1, TbPYK inhibitor 5.6%, RE007 growth inh 4.8% and LmPK inhibitor -2.0%.
For Cc1ccc(-c2csc(NC(=O)c3c(C)noc3C)n2)cc1 the results were TbPYK inhibitor -2.7% and RE007 growth inh -25.4%.
Screening C(=N\Nc1nc2ccccc2[nH]1)/c1cccs1 returned Giardia FBPA inh -1.9%, Shiga toxin inh 123.6*, CHX counter 69.1*, TbPYK inhibitor -4.7%, RE007 growth inh 6.6% and LmPK inhibitor 14.1µM*.
Screening Cc1cnc(CNc2ncnc3ccc(-c4ccccc4C#N)cc23)cn1 returned Giardia FBPA inh -3.5%.
Screening COC(=O)C(CC(=O)c1ccc(Cl)cc1)c1ccc(C(C)C)cc1 (configuration not stated) returned Giardia FBPA inh -0.1%, Shiga toxin inh 70.3*, CHX counter 36.7*, TbPYK inhibitor -13.9%, RE007 growth inh 6.8% and LmPK inhibitor 0.6%.
c1ccc(-c2nccc3ccccc23)cc1 was read as TbPYK inhibitor 5.3% and RE007 growth inh -12.6%.
For COc1ccc(-n2c(=O)c3ccc(C(=O)NCc4ccc(C)cc4)cc3n(Cc3ccc(Cl)cc3)c2=O)cc1 the results were TbPYK inhibitor -1.6%.
For O=C(Nc1nccs1)c1ccc2ccccc2n1 the results were Giardia FBPA inh -28.1%, Shiga toxin inh 120.2*, CHX counter 45.1*, TbPYK inhibitor -1.0%, RE007 growth inh inconclusive and LmPK inhibitor -4.9%.
Screening Cc1nc2ccc(S(=O)(=O)N(CC(=O)Nc3cccc(C)c3C)Cc3ccccc3)cc2s1 returned TbPYK inhibitor -0.3%.
For CCc1nnc(NC(=O)CSc2ccc(-c3cccs3)nn2)s1 the results were Giardia FBPA inh 5.6%, Shiga toxin inh 14.4, CHX counter 8.7, TbPYK inhibitor 2.9%, RE007 growth inh 1.0% and LmPK inhibitor -0.2%.
Screening O=C(COc1ccccc1F)Nc1ccccc1OCc1cc(=O)n2ccccc2n1 returned TbPYK inhibitor -2.5%.
`CCOc1ccc(C2C(C#N)=C(N)Oc3cc(C)n(CCN4CCOCC4)c(=O)c32)cc1OCC` (configuration not stated) gave Giardia FBPA inh 0.7%, Shiga toxin inh -5.2, CHX counter -4.2, TbPYK inhibitor 4.6%, RE007 growth inh 3.2% and LmPK inhibitor 0.1%.
`COc1ccc(S(=O)(=O)Nc2ncccn2)cc1` gave Giardia FBPA inh 1.3%, Shiga toxin inh 17.0, CHX counter 9.0, TbPYK inhibitor -3.8%, RE007 growth inh 0.2% and LmPK inhibitor 0.3%.
For COc1ccc(NC(=O)c2sc3nc(C)cc(C)c3c2N)cc1 the results were Giardia FBPA inh 5.2%, Shiga toxin inh 43.3*, CHX counter 34.3*, TbPYK inhibitor 1.2%, RE007 growth inh -3.1% and LmPK inhibitor -5.6%.
Screening Cc1cccc(N2CCN(C(=O)Nc3ccc(F)cc3)CC2C)c1 (configuration not stated) returned TbPYK inhibitor 4.3%.
Screening O=C1CCCC2=C1C(c1ccc(O)c(O)c1)c1c(ccc3ncccc13)N2 (configuration not stated) returned Giardia FBPA inh 6.29µM*, Shiga toxin inh 17.4, CHX counter 19.4, TbPYK inhibitor 17.8µM*, RE007 growth inh -2.4% and LmPK inhibitor 3.4%.
For Cc1ccc(CNC(=O)Cc2noc3ccccc23)cc1 the results were Giardia FBPA inh 14.0%, Shiga toxin inh 51.0*, CHX counter 32.7*, TbPYK inhibitor 5.9%, RE007 growth inh 25.2% and LmPK inhibitor -0.6%.
`Cc1cc(C)c2c(=O)c3c(oc2c1)C(=O)N(Cc1ccc(F)cc1)C3c1cccc(O)c1` (configuration not stated) gave TbPYK inhibitor -12.0%.
Screening COc1ccc(NC(=O)c2ccc3c(c2)OCCO3)cc1OC returned Giardia FBPA inh -0.8%, Shiga toxin inh 62.1*, CHX counter 21.7*, TbPYK inhibitor 0.0%, RE007 growth inh -14.7% and LmPK inhibitor -22.7%.
Screening Cc1ccc(Cl)cc1NC(=O)COC(=O)CC1CCCCC1 returned TbPYK inhibitor -6.0% and RE007 growth inh -22.2%.
Screening CCOC(=O)CC(NC(=O)c1cc2cc(OC)ccc2oc1=O)c1ccc(OC)cc1 (configuration not stated) returned TbPYK inhibitor -15.3%.
